Laboratory results from PubChem BioAssay AID1233 (SRMLSC, 2008).
Results with a measured potency or affinity are listed apart. Activity calls are given as the source filed them.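 The calls were made as follows: active = a dose-response curve fit returns a half-maximal inhibitory concentration, extrapolated values included; inactive = the fit returns no such concentration.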

target: HMG-CoA reductase [Enterococcus faecalis] (UniProt Q9FD70); assay: inhibitors of E. faecalis class II HMGR, confirmation, biochemical, Enterococcus faecalis (AID 1233);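 also: 0% = full reaction carrier wells and 100% = background wells lacking mevalonate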; conditions: purified E. faecalis HMGR, NADPH absorbance 340 nm kinetics; series mostly up to 100 µM; inhibition: at the top concentration

inhibition, inactive:
CN(C)S(=O)(=O)c1cccc(NC(=O)Cn2cc(C(F)(F)F)cc(Cl)c2=O)c1 -11.3%
CCOC(=O)C1=C(COc2ccc(F)cc2Cl)NC(=O)NC1c1cc(C)ccc1C (centres undefined) -5.48%
COc1ccc(/C=N/Nc2nccnc2Cl)c(OC)c1 -15.9%
Cc1cc(=O)[nH]c(N/N=C/c2ccc(N(C)C)cc2)n1 -14.6%
CN(C)S(=O)(=O)c1ccc(NC(=O)N2CCOCC2)cc1 -2.88%
O=C(c1cccs1)N(c1ccc(F)cc1)C1C=CS(=O)(=O)C1 (centres undefined) -5.9%
CCc1nc(N)nc(N)c1-c1ccc(Cl)cc1 -0.14%
CCCOP(=O)(OCCC)c1nc(-c2ccccc2)oc1NCc1ccccc1 0.1%
COc1ccc2oc(=Nc3ccc(C(=O)O)cc3)c(C(=O)NCc3ccco3)cc2c1 -5.55%
NC(=S)NNC(=O)c1cccc(Br)c1 -10.2%
CCOc1cc(/C=N\NC(=O)OC(C)(C)C)ccc1OC(=O)c1ccco1 -8.84%
Cc1cccc(/C=N/NC(=O)c2cc(-c3cccnc3)nc3c2c(C)nn3-c2ccccc2)c1 -4.78%
Cc1cc(C)c2c(=O)[nH]c(SCC(=O)N(C)C)nc2n1 -3.15%
Cc1ccc(/C=C/C(=O)O)cc1S(=O)(=O)NCCCO -7.91%
O=C1c2ccccc2C(=O)N1CCN1CCCCC1 -7.22%
CC(C)(C)C1(O)CC(C(F)(F)F)=NN1C(=O)CCCc1ccccc1 (centres undefined) 0.09%
CCCCCCCCNC(=S)NCCN1CCCCC1 -6.35%
CCOc1ccc(-c2[nH]ncc2Oc2ccccc2OCC)c(O)c1 -7.1%
O=C(Oc1ccccc1O)c1cccc2ccccc12 -3.31%
